Results filed as inconclusive are left out. Where a call stands in place of a potency, no number is given. Activity calls are given as the source filed them. Calls follow the shape of the dose curve; as a rule, active = well fitted curve in the direction sought with a large enough effect in the repeat runs; inconclusive = weak or mixed curves; inactive = no such curve, though single readings can be large; an effect the other way counts as inactive or inconclusive.
Key:
[1] = target: Cytochrome P450 2D6 (Homo sapiens) (UniProt P10635); assay: Cytochrome P450 Family 2 Subfamily D Member 6 (CYP2D6) small molecule antagonists: luciferase reporter qHTS assay (AID 1671196); conditions: P450-Glo CYP2D6 enzyme assay, luciferin luminescence, 1 h; series mostly up to 115 µM; also: nearly all actives have a fitted effect of over 50% in size
In short: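 P450-Glo format: CYP2D6 converts a proluciferin substrate to luciferin in an NADPH-driven reaction lasting 1 h at room temperature. Light output, proportional to CYP2D6 activity, reflects interference by test chemicals.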

[2] = target: Cytochrome P450 2C19 (Homo sapiens) (UniProt P33261); assay: Cytochrome P450 Family 2 Subfamily C Member 19 (CYP2C19) small molecule antagonists: luciferase reporter qHTS assay (AID 1671197); conditions: P450-Glo CYP2C19 enzyme, luciferin luminescence, 1 h; series mostly up to 115 µM; also: nearly all actives have a fitted effect of over 65% in size
In short: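 Compounds were tested on CYP2C19 activity via proluciferin conversion to luciferin. The 37C, 1 h reaction followed NADPH addition; detection reagent stopped it.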

[3] = target: Cytochrome P450 2C9 (Homo sapiens) (UniProt P11712); assay: Cytochrome P450 Family 2 Subfamily C Member 9 (CYP2C9) small molecule antagonists: luciferase reporter qHTS assay (AID 1671198); conditions: P450-Glo CYP2C9 enzyme assay, luciferin luminescence; series mostly up to 115 µM; also: nearly all actives have a fitted effect of over 50% in size
In short: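 P450-Glo proluciferin substrate with CYP2C9 enzyme; 10 min RT preincubation, then NADPH regeneration 1 h at 37C; luciferin detection reagent 20 min RT, luminescence in relative luminescence units.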

[4] = target: Cytochrome P450 1A2 (Homo sapiens) (UniProt P05177); assay: Cytochrome P450 Family 1 Subfamily A Member 2 (CYP1A2) small molecule antagonists: luciferase reporter qHTS assay (AID 1671199); conditions: P450-Glo CYP1A2 enzyme, luciferin luminescence, 1 h; series mostly up to 53 µM; also: nearly all actives have a fitted effect of over 50% in size
In short: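 Inhibition of CYP1A2 conversion of proluciferin to luciferin, detected by luminescence. Reaction run 1 h at room temperature with NADPH regeneration after brief compound preincubation.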

[5] = target: Voltage-gated inwardly rectifying potassium channel KCNH2 (Homo sapiens) (UniProt Q12809); assay: Human Ether-a-go-go-Related Gene (hERG) channel small molecule antagonists: fluorescence cell-based qHTS assay (AID 1671200); conditions: hERG-U2OS cells, FluxOR thallium flux fluorescence; series mostly up to 76.8 µM; also: nearly all actives have a fitted effect of over 50% in size
In short: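 Channel function was assessed by thallium flux. Cells seeded the previous day and kept at 37 C took up FluxOR II dye over 1 h in the dark at room temperature, then sat another 10 min before stimulation.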

[6] = target: Cytochrome P450 3A4 (Homo sapiens) (UniProt P08684); assay: Cytochrome P450 Family 3 Subfamily A Member 4 (CYP3A4) small molecule antagonists: luciferase reporter qHTS assay (AID 1671201); conditions: P450-Glo CYP3A4 enzyme, luciferin luminescence, 1 h; series mostly up to 115 µM; also: nearly all actives have a fitted effect of over 50% in size
In short: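 Compounds in DMSO were pin-transferred onto CYP3A4 enzyme-substrate mix and held 10 min at room temperature. NADPH regenerating solution started the reaction for 1 h; luciferin detection reagent stopped it, and luminescence was read after 20 min.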
Potency is read from the fitted curve at half-maximal effect.

Voltage-gated inwardly rectifying potassium channel KCNH2 (Homo sapiens), sequence (Q12809 whole entry, looked up): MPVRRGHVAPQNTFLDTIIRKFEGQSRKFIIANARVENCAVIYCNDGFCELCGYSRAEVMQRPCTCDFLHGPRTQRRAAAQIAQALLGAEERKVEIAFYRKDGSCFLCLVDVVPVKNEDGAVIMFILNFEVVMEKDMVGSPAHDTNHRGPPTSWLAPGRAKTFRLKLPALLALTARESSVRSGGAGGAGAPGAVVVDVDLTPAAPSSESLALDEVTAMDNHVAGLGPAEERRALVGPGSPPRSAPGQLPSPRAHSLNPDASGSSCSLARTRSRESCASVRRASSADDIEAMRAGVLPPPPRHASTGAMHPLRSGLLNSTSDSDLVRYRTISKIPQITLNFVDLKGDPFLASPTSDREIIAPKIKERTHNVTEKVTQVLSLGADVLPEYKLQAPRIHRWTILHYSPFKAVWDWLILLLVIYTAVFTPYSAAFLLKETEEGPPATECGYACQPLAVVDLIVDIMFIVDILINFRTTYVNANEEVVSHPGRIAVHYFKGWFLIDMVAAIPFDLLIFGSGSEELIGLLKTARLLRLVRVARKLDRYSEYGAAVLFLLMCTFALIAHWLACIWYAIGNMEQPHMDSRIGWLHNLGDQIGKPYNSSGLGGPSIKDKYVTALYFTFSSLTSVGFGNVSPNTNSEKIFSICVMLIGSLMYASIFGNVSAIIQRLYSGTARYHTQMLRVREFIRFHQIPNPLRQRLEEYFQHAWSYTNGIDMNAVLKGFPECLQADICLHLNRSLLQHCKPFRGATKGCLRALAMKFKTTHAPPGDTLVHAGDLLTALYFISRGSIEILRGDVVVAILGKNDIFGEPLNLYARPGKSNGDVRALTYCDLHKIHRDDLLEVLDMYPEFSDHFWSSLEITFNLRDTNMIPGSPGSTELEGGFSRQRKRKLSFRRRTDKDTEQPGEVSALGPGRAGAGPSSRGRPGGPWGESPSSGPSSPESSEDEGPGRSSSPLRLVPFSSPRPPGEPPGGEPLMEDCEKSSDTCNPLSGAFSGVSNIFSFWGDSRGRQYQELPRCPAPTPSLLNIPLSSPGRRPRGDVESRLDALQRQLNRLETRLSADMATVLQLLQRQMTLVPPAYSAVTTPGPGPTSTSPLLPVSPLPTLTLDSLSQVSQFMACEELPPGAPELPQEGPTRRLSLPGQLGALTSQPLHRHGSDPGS
Cytochrome P450 2C9 (Homo sapiens), sequence (P11712 whole entry, looked up): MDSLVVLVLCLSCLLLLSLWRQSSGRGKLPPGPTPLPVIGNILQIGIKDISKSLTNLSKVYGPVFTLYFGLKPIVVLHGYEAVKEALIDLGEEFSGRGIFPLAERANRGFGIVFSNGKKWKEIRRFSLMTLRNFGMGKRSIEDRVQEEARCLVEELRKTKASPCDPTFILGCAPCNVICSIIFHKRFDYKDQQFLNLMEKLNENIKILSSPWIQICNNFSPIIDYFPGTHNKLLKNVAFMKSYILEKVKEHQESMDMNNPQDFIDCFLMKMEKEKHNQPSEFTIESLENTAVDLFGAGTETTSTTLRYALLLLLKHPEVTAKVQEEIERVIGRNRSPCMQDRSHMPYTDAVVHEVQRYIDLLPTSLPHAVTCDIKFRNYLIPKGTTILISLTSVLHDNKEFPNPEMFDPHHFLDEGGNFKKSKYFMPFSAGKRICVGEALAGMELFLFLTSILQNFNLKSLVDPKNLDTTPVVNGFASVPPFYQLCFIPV
Cytochrome P450 1A2 (Homo sapiens), sequence (P05177 whole entry, looked up): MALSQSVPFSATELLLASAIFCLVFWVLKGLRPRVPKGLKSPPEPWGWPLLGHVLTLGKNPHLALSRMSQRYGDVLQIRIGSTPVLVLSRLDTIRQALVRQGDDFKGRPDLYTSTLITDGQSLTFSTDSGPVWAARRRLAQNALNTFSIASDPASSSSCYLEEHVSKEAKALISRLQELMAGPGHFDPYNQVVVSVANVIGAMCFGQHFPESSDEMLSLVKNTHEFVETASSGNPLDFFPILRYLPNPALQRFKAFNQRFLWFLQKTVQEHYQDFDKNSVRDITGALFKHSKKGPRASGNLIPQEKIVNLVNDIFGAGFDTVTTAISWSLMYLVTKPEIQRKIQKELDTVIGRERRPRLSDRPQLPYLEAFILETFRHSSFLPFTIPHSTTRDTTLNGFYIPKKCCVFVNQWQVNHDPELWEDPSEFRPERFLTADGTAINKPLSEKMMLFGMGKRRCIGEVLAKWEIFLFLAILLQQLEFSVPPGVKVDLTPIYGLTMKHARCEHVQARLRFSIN
Cytochrome P450 3A4 (Homo sapiens), sequence (P08684 whole entry, looked up): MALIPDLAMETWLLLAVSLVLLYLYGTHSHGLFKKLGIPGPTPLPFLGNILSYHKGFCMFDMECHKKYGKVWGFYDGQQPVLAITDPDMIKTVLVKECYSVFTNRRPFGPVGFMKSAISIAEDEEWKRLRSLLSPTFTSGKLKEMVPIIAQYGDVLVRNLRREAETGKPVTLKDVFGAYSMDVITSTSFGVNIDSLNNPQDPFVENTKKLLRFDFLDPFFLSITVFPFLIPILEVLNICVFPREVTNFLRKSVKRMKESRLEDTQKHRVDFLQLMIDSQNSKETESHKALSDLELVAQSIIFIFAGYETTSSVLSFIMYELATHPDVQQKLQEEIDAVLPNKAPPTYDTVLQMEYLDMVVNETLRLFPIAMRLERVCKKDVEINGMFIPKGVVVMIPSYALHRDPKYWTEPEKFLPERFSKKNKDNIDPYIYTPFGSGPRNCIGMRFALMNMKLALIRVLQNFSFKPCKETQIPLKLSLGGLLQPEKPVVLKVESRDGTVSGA
Cytochrome P450 2D6 (Homo sapiens), sequence (P10635 whole entry, looked up): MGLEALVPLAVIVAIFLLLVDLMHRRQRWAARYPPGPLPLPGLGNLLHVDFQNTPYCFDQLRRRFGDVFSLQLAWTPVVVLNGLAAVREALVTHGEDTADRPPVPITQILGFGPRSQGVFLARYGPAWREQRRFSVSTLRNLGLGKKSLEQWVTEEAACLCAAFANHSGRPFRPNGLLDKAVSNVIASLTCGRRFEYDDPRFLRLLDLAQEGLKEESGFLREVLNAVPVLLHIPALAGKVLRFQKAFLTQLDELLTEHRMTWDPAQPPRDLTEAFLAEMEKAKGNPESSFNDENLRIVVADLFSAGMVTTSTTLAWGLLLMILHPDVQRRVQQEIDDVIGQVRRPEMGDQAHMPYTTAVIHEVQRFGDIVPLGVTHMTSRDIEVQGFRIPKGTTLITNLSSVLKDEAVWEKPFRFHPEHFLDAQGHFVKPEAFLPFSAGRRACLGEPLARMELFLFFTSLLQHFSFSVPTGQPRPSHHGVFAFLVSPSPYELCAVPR
Cytochrome P450 2C19 (Homo sapiens), sequence (P33261 whole entry, looked up): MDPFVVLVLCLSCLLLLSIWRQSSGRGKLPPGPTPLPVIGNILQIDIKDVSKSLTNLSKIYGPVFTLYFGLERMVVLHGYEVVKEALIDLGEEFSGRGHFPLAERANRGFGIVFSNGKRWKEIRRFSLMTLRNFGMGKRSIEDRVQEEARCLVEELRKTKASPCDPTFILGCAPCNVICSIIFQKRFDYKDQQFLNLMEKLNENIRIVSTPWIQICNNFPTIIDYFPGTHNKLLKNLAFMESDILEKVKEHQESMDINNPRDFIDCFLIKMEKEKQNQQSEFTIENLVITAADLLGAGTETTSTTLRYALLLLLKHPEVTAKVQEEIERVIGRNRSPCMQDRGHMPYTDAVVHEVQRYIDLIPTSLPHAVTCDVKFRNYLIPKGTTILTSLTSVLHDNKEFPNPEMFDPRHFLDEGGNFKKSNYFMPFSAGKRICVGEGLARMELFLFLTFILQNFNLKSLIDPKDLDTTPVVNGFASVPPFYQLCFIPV

Structure (SMILES)	Potency [1]	Potency [2]	Potency [3]	Potency [4]	Potency [5]	Potency [6]
CCC(=O)/C=C/c1ccc(OC)cc1	inactive	12.6 µM (active)	39.9 µM (active)	20 µM (active)	inactive	inactive
NC(=O)c1ncn([C@@H]2O[C@H](CO)[C@@H](O)[C@H]2O)c1N	inactive	inactive	inactive	inactive	inactive	inactive
CC(C)(C)C(=O)/C=C/c1ccc(Cl)cc1	inactive	7.96 µM (active)	63.3 µM (active)	22.4 µM (active)		inactive
CC(C)(O)Cc1ccccc1	inactive	inactive	inactive	inactive		inactive
CC(C)CCOC(=O)CC(C)C	inactive	inactive	inactive	inactive	inactive	inactive
CC1=CC(C)C(C=O)C(C)C1 (stereo unspecified)	inactive	inactive		inactive	inactive	inactive
CN(C)CCOC(c1ccc(Cl)cc1)c1ccccn1 (stereo unspecified)	13.8 µM (active)	inactive	inactive		inactive	
Nc1cc(N)cc(C(=O)O)c1	35.6 µM (active)	79.6 µM (active)		inactive	inactive	inactive
CCCOc1ccccc1-c1nc2n[nH]nc2c(=O)[nH]1	inactive	inactive	inactive		inactive	inactive
C=CCn1c(=O)n([C@@H]2O[C@H](CO)[C@@H](O)[C@H]2O)c2nc(N)[nH]c(=O)c21	inactive	inactive	inactive		inactive	inactive
C#CC(O)C(CC)CCCC (stereo unspecified)	inactive	71 µM (active)		inactive	inactive	
COc1cc(CCC(C)=O)ccc1O	inactive	inactive	inactive			inactive
O=C1OC(=O)c2cc([N+](=O)[O-])ccc21	35.5 µM (active)	inactive	inactive		inactive	
C=C(C)C(=O)NCCCN(C)C	inactive	inactive	inactive			inactive
CCCCN(CCO)CCO	inactive	inactive		inactive	inactive	inactive
O=C(O)C(O)[C@H](O)[C@@H](O)[C@H](O)[C@H](O)CO (stereo partly specified)	64 µM (active)	40.4 µM (active)		40.4 µM (active)	inactive	inactive
C=C(C)[C@H]1CC=C(C)CC1	35.6 µM (active)	inactive	inactive			inactive
CC(C)c1cccc(O)c1	inactive	inactive	inactive		inactive	
CC(C)(C)N(CCO)CCO	inactive	inactive	inactive			inactive
OCC(CO)(CO)COCC(CO)(CO)CO	inactive	inactive	inactive		inactive	inactive
CCCCCCOC(=O)c1ccccc1O	inactive	inactive	inactive			inactive
O=[N+]([O-])c1ccc(Oc2ccc([N+](=O)[O-])cc2)cc1	inactive	1.82 µM (active)		inactive	39.8 µM (active)	inactive
CCC(C)OC(=O)N1CCCCC1CCO (stereo unspecified)	inactive	35.6 µM (active)	79.6 µM (active)		inactive	inactive
CCCCCCCCN(C)CCCCCCCC	64 µM (active)	inactive		inactive	1.57 µM (active)	
COc1ccc(COC=O)cc1	inactive	inactive		63.3 µM (active)	inactive	

Structure (SMILES)	Potency [1]	Potency [2]	Potency [3]	Potency [4]	Potency [5]	Potency [6]
CC(C)=CC(=O)O	inactive	inactive	inactive		inactive	
CSc1ccc(C=O)cc1	inactive	inactive	inactive			inactive
NC(=O)Nc1nc2ccccc2[nH]1	31.5 µM (active)	39.6 µM (active)		39.6 µM (active)	inactive	
CC/C=C\CCCCO	inactive	inactive		inactive	inactive	
COC(=O)c1ccc(C(=O)OC)c(C(=O)OC)c1	inactive	39.9 µM (active)		7.96 µM (active)	inactive	inactive
CCO[Si](C)(OCC)OCC	inactive	inactive	inactive			28.3 µM (active)
OC/C=C/c1ccccc1	59 µM (active)	74.3 µM (active)	52.6 µM (active)			inactive
O=C(O)CCNC(=O)c1ccc(N=Nc2ccc(O)c(C(=O)O)c2)cc1	inactive	inactive		inactive	inactive	inactive
CC(C)(O)C(=O)c1ccc(OCCO)cc1	inactive	inactive		35.6 µM (active)	inactive	inactive
CC1=CCC2C(C1)C2(C)C (stereo unspecified)	inactive	39.9 µM (active)	63.3 µM (active)		inactive	15.9 µM (active)
CCCCCCC(CCCCCCCCCCC(=O)OCC(COC(C)=O)OC(C)=O)OC(C)=O (stereo unspecified)	inactive	inactive	2.45 µM (active)		inactive	inactive
C#CC(O)CCCCC (stereo unspecified)	inactive	80.3 µM (active)	inactive			inactive
CC(C)COC(=O)c1ccccc1O	inactive	inactive	inactive		inactive	inactive
CC(C)=CCC/C(C)=C/C(=O)O	inactive	39.9 µM (active)		inactive	inactive	
CCCC(=O)O[C@]1(C(=O)CCl)[C@@H](C)C[C@H]2[C@@H]3CCC4=CC(=O)C=C[C@]4(C)[C@@]3(F)C(=O)C[C@@]21C	11 µM (active)	7.76 µM (active)		inactive		
CCC(=O)Nc1cccc(N)c1	inactive	inactive	inactive		inactive	
CCCc1ccc(N)cc1	inactive	35.6 µM (active)		35.6 µM (active)	inactive	
COC(=O)[C@H]1[C@H]2C[C@@H]3c4[nH]c5cc(OC)ccc5c4CCN3C[C@H]2C[C@@H](OC(=O)COc2ccc(OC)cc2)[C@@H]1OC	17.4 µM (active)		27.5 µM (active)			
CCCCCCCCC=O	inactive	inactive		inactive	inactive	inactive
COC(=O)C1=C(C)NC(C)=C(C(=O)OCC(C)=O)C1c1ccccc1[N+](=O)[O-] (stereo unspecified)	inactive		13.8 µM (active)	2.45 µM (active)	inactive	
O=C(O)c1cccc(C(=O)O)n1	inactive		inactive	inactive	inactive	
c1ccc2cnncc2c1	inactive		inactive	14.2 µM (active)	inactive	inactive
C#CC(C)(O)CC(C)C (stereo unspecified)	inactive		inactive	inactive	inactive	
C1C2OC2C2C1C1CC2C2OC12 (stereo unspecified)	inactive	40.1 µM (active)		inactive		inactive
OCC(O)[C@@H](O)[C@H](O)[C@H](O)CO[C@H]1O[C@H](CO)[C@@H](O)[C@H](O)[C@H]1O (stereo partly specified)	inactive	19.9 µM (active)			inactive	

— PubChem BioAssay (Tox21)
